# Laboratory results from paper PMC7862700, “An all-to-all approach to the identification of sequence-specific readers for epigenetic DNA modifications on cytosine”.
# Tests used:
# Test in all cases: DAPPL (digital affinity profiling via proximity ligation, sequencing); 10 mM Tris-HCl pH 7.5, 50 mM NaCl, 1 mM DTT, 4% glycerol, room temperature, 30 min; GST-TFs on glutathione beads, 16-mer random dsDNA library, 0.1% formaldehyde crosslink after washing; high values mean tight binding
# FEV = target: T1, FEV (Homo sapiens, UniProt Q99581 1-238); conditions: protein: recombinant; tags: N-terminal GST; dsDNA, one strand shown
# T1 sequence: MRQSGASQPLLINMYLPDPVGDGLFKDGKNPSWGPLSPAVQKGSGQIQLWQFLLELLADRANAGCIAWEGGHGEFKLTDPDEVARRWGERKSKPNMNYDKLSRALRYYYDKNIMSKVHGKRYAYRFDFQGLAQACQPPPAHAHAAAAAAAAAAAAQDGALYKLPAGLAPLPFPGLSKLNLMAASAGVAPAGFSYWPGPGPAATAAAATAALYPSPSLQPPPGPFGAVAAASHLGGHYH
# How it was run: (§1)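 Binding signal is each hexamer's read frequency for a factor divided by its frequency in the tag-only sample. The factors were GST-fused human transcription factors from yeast, captured on glutathione beads, DNA-barcoded and pooled with that sample. Pools were incubated with 200 nmole of a random double-stranded 16-mer DNA library in Tris/NaCl/DTT/glycerol buffer at room temperature for 30 min, then washed, crosslinked with 0.1% formaldehyde, proximity-ligated with BsaI/T4 ligase (1 h, 37 °C), PCR-amplified and sequenced on an Illumina NextSeq500.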
# ETV5 = ETV5 (Homo sapiens, UniProt P41161 1-510); conditions: protein: recombinant; tags: N-terminal GST; dsDNA, one strand shown
# How it was run: as §1
# HSF1 = HSF1 (Homo sapiens, UniProt Q00613 1-529); conditions: protein: recombinant; tags: N-terminal GST; chain copies: 3; dsDNA, one strand shown
# How it was run: as §1
# SPIC = target: T2, SPIC (Homo sapiens, UniProt Q8N5J4 1-248); conditions: protein: recombinant; tags: N-terminal GST; dsDNA, one strand shown
# T2 sequence: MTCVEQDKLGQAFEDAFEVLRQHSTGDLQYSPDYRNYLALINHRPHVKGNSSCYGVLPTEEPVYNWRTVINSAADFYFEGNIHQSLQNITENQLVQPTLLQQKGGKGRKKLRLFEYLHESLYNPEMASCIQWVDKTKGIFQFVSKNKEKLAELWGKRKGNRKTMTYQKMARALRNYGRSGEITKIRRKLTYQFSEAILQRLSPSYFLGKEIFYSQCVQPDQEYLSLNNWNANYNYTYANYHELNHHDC
# How it was run: as §1
# ELF4 = ELF4 (Homo sapiens, UniProt Q99607 1-663); conditions: protein: recombinant; tags: N-terminal GST; dsDNA, one strand shown
# How it was run: as §1
# ELK4 = target: T3, ELK4 (Homo sapiens, UniProt P28324-2 1-405); conditions: protein: recombinant; tags: N-terminal GST; dsDNA, one strand shown
# T3 sequence: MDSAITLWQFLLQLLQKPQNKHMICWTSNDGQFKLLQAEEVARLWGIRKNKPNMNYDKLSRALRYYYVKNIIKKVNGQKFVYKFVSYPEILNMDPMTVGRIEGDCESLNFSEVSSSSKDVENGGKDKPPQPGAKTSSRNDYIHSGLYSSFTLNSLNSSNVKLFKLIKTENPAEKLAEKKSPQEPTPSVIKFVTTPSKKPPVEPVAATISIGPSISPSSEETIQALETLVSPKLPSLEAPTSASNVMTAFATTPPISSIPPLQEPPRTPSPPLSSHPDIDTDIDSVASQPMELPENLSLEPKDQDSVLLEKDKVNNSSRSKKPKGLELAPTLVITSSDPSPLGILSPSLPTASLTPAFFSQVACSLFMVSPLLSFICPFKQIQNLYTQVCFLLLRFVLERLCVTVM
# How it was run: as §1
# ETV2 = target: T4, ETV2 (Homo sapiens, UniProt O00321 1-342); conditions: protein: recombinant; tags: N-terminal GST; dsDNA, one strand shown
# T4 sequence: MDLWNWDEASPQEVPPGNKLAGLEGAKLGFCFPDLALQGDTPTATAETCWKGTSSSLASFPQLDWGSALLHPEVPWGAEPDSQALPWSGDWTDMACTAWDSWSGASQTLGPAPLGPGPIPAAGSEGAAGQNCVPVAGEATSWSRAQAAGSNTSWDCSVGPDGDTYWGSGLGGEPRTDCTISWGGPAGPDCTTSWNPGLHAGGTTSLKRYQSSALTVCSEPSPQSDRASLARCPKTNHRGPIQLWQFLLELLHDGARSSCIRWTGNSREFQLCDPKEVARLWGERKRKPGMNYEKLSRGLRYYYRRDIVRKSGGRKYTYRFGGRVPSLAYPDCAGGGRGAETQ
# How it was run: as §1
# ELF3 = target: T5, ELF3 (Homo sapiens, UniProt P78545 1-371); conditions: protein: recombinant; tags: N-terminal GST; dsDNA, one strand shown
# T5 sequence: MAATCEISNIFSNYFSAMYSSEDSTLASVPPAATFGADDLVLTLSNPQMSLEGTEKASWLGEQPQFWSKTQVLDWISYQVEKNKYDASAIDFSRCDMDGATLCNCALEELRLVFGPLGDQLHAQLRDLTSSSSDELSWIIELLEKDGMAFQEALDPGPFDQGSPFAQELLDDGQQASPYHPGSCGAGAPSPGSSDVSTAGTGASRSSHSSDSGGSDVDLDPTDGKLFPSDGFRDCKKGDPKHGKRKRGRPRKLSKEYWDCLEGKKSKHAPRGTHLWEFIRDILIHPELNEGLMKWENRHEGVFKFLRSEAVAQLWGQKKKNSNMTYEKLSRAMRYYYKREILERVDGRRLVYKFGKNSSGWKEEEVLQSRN
# How it was run: as §1
# CRX = CRX (Homo sapiens, UniProt O43186 1-299); conditions: protein: recombinant; tags: N-terminal GST; dsDNA, one strand shown
# How it was run: as §1
# ETV1 = ETV1 (Homo sapiens, UniProt P50549 1-477); conditions: protein: recombinant; tags: N-terminal GST; dsDNA, one strand shown
# How it was run: as §1
# ERF = target: T6, ERF (Homo sapiens, UniProt P50548 1-548); conditions: protein: recombinant; tags: N-terminal GST; dsDNA, one strand shown
# T6 sequence: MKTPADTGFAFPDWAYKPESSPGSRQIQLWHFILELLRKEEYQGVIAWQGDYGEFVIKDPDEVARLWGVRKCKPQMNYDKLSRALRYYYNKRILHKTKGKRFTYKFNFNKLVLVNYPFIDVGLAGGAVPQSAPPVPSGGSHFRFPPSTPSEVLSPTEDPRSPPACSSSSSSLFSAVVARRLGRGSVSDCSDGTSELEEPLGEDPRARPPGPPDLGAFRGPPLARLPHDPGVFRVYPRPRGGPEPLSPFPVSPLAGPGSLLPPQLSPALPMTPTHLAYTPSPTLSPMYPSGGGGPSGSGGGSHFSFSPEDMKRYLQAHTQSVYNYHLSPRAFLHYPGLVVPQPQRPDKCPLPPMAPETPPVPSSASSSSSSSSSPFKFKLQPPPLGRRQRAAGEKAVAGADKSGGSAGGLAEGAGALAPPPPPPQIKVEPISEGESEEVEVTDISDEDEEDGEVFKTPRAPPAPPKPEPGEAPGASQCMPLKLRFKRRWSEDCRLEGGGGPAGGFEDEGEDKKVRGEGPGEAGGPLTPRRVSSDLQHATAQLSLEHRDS
# How it was run: as §1
# ETV3L = target: T7, ETV3L (Homo sapiens, UniProt Q6ZN32 1-361); conditions: protein: recombinant; tags: N-terminal GST; dsDNA, one strand shown
# T7 sequence: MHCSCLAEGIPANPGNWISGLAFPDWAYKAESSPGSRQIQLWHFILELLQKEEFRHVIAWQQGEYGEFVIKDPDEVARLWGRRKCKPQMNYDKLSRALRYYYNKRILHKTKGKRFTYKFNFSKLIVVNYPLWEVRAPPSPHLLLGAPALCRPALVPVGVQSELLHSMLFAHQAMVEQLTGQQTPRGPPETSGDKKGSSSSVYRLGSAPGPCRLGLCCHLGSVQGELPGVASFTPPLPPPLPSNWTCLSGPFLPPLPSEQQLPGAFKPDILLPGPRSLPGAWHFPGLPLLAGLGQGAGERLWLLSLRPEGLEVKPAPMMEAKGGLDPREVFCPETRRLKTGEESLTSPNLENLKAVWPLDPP
# How it was run: as §1
# ETS2 = target: T8, ETS2 (Homo sapiens, UniProt P15036 1-469); conditions: protein: recombinant; tags: N-terminal GST; dsDNA, one strand shown
# T8 sequence: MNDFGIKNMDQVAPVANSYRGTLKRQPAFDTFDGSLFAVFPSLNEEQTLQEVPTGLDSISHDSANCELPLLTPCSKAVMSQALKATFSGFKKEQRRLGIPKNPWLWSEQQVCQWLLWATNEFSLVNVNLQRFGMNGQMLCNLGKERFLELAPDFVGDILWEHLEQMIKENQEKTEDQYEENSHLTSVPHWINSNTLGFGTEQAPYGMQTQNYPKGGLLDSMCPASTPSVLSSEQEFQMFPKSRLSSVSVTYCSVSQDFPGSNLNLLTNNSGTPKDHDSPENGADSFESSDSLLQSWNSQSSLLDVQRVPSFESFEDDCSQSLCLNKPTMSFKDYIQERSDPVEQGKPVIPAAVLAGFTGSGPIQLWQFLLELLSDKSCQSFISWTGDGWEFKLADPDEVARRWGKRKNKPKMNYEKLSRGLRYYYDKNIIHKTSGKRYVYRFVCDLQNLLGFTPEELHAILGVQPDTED
# How it was run: as §1
# SPDEF = target: T9, SPDEF (Homo sapiens, UniProt O95238 1-335); conditions: protein: recombinant; tags: N-terminal GST; dsDNA, one strand shown
# T9 sequence: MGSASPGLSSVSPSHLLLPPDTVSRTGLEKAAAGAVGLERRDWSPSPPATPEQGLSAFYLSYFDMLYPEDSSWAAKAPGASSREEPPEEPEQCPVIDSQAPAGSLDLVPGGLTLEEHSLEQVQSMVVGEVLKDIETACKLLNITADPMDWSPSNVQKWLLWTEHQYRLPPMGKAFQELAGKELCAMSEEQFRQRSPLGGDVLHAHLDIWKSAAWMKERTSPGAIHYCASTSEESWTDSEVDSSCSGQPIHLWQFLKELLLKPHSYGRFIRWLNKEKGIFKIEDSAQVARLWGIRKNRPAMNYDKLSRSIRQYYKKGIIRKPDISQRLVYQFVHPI
# How it was run: as §1
# ETV7 = target: T10, ETV7 (Homo sapiens, UniProt Q9Y603 1-341); conditions: protein: recombinant; tags: N-terminal GST; dsDNA, one strand shown
# T10 sequence: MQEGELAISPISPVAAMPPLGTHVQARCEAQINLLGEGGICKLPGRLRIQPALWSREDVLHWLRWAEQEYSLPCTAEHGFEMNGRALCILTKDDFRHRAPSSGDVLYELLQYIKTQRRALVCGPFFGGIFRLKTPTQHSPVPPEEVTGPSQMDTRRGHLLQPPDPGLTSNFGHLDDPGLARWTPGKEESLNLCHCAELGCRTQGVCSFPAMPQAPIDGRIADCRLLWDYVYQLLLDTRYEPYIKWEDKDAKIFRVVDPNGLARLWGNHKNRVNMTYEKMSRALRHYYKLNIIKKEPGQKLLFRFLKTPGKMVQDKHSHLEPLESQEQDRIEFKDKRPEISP
# How it was run: as §1
# ELF5 = target: T11, ELF5 (Homo sapiens, UniProt Q9UKW6-2 1-255); conditions: protein: recombinant; tags: N-terminal GST; dsDNA, one strand shown
# T11 sequence: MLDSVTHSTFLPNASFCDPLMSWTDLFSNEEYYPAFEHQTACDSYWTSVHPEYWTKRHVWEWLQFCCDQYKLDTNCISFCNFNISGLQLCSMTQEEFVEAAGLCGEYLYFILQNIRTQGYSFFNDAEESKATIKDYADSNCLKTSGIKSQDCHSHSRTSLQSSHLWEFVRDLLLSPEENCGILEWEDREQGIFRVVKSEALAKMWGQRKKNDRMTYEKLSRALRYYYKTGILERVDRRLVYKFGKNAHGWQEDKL
# How it was run: as §1
# ETV3 = target: T12, ETV3 (Homo sapiens, UniProt P41162-2 1-143); conditions: protein: recombinant; tags: N-terminal GST; dsDNA, one strand shown
# T12 sequence: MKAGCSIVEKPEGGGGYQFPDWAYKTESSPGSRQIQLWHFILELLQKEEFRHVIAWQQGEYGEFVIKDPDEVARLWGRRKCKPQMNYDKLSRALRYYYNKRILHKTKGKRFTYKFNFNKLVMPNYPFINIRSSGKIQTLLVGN
# How it was run: as §1
# ETV6 = ETV6 (Homo sapiens, UniProt P41212 1-452); conditions: protein: recombinant; tags: N-terminal GST; dsDNA, one strand shown
# How it was run: as §1
# Sequence of ELF4 (Q99607 whole entry): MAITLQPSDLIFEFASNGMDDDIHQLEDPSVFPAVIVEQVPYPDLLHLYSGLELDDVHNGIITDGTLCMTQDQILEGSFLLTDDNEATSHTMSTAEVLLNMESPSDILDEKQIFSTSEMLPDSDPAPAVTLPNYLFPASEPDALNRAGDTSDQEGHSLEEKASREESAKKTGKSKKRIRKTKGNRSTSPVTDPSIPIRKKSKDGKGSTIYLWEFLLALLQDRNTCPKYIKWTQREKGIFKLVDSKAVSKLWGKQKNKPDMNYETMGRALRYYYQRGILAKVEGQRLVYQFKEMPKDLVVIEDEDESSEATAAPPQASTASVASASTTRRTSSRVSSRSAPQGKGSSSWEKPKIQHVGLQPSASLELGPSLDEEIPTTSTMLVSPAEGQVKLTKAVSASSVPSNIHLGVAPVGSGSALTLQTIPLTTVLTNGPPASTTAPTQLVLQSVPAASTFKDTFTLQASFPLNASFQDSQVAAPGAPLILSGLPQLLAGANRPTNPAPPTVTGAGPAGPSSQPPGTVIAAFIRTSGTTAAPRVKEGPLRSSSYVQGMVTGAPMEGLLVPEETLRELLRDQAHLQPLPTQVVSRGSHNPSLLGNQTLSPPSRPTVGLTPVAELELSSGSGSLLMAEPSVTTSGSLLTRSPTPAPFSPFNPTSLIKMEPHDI
# Sequence of ETV1 (P50549 whole entry): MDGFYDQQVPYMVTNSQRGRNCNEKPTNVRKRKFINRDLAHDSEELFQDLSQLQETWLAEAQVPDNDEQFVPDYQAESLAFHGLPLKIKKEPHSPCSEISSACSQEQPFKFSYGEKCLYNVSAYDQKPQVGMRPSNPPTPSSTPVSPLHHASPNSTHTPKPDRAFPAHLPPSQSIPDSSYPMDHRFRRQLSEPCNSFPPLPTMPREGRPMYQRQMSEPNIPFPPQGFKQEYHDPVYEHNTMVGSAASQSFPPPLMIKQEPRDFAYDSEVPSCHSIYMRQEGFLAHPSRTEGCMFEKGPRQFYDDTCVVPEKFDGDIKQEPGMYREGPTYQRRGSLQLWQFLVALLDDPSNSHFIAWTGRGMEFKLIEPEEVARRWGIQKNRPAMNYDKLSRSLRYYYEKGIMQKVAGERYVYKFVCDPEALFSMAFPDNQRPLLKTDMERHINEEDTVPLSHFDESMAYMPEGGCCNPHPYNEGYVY
# Sequence of ETV5 (P41161 whole entry): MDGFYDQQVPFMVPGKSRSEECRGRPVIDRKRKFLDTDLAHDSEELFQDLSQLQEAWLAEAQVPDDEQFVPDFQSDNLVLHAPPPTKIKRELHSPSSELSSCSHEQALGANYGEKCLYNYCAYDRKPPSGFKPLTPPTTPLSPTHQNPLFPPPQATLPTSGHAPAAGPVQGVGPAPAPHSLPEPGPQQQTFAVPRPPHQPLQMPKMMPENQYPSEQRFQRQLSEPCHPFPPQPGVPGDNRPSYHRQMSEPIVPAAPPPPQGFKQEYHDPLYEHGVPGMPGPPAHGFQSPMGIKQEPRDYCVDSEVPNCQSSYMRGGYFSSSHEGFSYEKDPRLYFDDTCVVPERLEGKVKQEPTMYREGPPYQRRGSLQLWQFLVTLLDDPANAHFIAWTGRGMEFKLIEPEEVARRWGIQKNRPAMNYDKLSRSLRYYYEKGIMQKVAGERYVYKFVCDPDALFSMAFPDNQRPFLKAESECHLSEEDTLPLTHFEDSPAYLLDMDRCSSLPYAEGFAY
# Sequence of ETV6 (P41212 whole entry): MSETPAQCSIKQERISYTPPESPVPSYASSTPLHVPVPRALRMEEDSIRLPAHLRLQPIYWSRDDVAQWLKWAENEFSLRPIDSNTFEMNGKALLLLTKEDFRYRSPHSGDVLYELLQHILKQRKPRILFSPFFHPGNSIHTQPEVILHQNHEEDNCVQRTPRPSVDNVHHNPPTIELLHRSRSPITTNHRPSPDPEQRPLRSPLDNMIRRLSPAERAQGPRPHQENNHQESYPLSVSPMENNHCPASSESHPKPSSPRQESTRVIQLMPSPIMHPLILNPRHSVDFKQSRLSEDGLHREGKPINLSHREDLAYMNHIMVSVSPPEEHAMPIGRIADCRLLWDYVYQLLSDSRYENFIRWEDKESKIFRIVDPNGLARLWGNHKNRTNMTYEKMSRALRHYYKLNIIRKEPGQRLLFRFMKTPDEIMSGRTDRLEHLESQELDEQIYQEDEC
# Sequence of CRX (O43186 whole entry): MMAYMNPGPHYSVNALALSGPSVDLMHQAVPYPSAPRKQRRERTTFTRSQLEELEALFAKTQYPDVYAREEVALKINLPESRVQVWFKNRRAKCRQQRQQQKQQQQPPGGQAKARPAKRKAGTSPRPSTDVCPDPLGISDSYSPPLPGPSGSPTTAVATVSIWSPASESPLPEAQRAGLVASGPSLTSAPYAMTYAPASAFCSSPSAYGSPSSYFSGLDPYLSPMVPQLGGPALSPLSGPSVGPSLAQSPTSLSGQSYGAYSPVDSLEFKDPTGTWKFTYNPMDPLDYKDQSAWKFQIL
# Sequence of HSF1 (Q00613 whole entry): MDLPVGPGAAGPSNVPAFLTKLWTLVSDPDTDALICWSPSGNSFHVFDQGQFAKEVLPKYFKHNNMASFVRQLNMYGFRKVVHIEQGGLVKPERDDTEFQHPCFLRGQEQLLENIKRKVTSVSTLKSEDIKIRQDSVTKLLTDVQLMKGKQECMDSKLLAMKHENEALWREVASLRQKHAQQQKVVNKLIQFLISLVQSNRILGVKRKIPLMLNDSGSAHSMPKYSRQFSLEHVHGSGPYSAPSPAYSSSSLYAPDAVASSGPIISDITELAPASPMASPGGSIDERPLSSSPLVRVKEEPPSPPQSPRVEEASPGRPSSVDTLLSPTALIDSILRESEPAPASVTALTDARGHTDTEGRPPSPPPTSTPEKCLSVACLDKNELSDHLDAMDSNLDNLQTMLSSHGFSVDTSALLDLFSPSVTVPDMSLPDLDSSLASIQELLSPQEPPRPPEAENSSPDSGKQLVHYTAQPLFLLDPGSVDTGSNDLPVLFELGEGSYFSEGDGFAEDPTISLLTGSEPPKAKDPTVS
sequence,measurement,setting,value
TGTACT,binding signal,FEV,"1.41 fold enrichment (6-mer frequency, TF over GST control)"
same,binding signal,ETV5,"1.34 fold enrichment (6-mer frequency, TF over GST control)"
same,binding signal,HSF1,"1.18 fold enrichment (6-mer frequency, TF over GST control)"
same,binding signal,SPIC,"1.18 fold enrichment (6-mer frequency, TF over GST control)"
same,binding signal,ELF4,"1.29 fold enrichment (6-mer frequency, TF over GST control)"
same,binding signal,ELK4,"1.2 fold enrichment (6-mer frequency, TF over GST control)"
same,binding signal,ETV2,"1.3 fold enrichment (6-mer frequency, TF over GST control)"
same,binding signal,ELF3,"1.23 fold enrichment (6-mer frequency, TF over GST control)"
same,binding signal,CRX,"1.15 fold enrichment (6-mer frequency, TF over GST control)"
same,binding signal,ETV1,"1.34 fold enrichment (6-mer frequency, TF over GST control)"
same,binding signal,ERF,"1.11 fold enrichment (6-mer frequency, TF over GST control)"
same,binding signal,ETV3L,"1.26 fold enrichment (6-mer frequency, TF over GST control)"
same,binding signal,ETS2,"1.27 fold enrichment (6-mer frequency, TF over GST control)"
same,binding signal,SPDEF,"1.71 fold enrichment (6-mer frequency, TF over GST control)"
same,binding signal,ETV7,"1.24 fold enrichment (6-mer frequency, TF over GST control)"
same,binding signal,ELF5,"1.37 fold enrichment (6-mer frequency, TF over GST control)"
same,binding signal,ETV3,"1.22 fold enrichment (6-mer frequency, TF over GST control)"
same,binding signal,ETV6,"1.28 fold enrichment (6-mer frequency, TF over GST control)"
